Reference: the supplement of paper PMC3334620
In all, about 33,000 sequences were measured (“E-score (-0.5 to 0.5)”: median about -0.016, highest 2% from about 0.31 on). Only a selection was taken, and the highest values are over-represented in it overall.

Each sequence was assayed against Cst6 (UniProt P40535) (assay: PBM E-score (8-mer binding enrichment) (E-score (-0.5 to 0.5)); higher = stronger / more preferred TF binding). Conditions: protein concentration: 200 nM; construct: GST-DNA-binding domain.
UniProt P40535, sequence (P40535 whole entry, the tested form may be a part): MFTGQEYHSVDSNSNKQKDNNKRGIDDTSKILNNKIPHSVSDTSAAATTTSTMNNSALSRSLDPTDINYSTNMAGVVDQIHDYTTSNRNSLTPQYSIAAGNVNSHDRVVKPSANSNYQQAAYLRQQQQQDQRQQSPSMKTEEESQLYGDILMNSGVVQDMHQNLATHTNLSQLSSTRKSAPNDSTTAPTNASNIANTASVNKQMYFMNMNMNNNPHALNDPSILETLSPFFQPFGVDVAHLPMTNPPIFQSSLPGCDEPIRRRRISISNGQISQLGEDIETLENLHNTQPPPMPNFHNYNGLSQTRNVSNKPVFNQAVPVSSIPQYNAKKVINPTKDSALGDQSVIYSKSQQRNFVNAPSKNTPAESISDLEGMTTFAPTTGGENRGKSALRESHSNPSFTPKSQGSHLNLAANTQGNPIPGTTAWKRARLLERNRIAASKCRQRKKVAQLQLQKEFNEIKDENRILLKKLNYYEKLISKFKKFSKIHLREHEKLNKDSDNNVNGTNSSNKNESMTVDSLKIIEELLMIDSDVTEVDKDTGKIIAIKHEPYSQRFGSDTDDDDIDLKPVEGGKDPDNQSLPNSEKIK
Method in brief: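 Universal all-10-mer Agilent arrays, double-stranded by primer extension on fresh or once-stripped slides, were probed with about 100-200 nM GST-tagged yeast transcription factors made by PURExpress. Fluorescent anti-GST detected bound protein, and masliner normalised the scans. E-scores from the Universal PBM Analysis Suite were given to each ungapped eight-base word pooled with its reverse complement.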

Sequence	PBM E-score
GATGATGA	0.319
CAACATCA	0.305
AGTATGGG	-0.162
AGGGCAGA	-0.248
TTTATAAA	0.359
ATTAAGAC	-0.0411
GATCATCA	0.163
CAGTCGCG	-0.25
ATTAAAAA	0.323
CGAATTAG	0.0675
ACGTACCG	0.0475
GATGATGC	0.328
CCTAGCTA	-0.162
CCAGGCTC	-0.28
AGCCCCAA	-0.281
CTCATTGC	0.105
AGTCAAAT	0.0827
ATTTTTAC	0.201
CCAATGAA	-0.187
ATCTAGGA	-0.0727
ATTGAGGG	-0.186
CATTACGA	0.205
AATTTTAC	0.326
ACTACCTC	0.0105
AATGACGG	0.35

Sequence	PBM E-score
ATACGTCG	0.215
AAGTACCC	-0.275
TGACGCCA	0.466
CTTATGCC	0.0646
AGTGAGAA	0.149
ATTACGGC	0.266
CCAAAAAA	0.279
CGTTGTCC	0.126
GGCCGCTA	-0.232
AGTGACAA	0.169
ACTCATAG	0.152
GGGTCAGA	-0.219
ACGTTATG	0.333
AATGATTA	0.344
AGGTGACA	0.278
GGGCTCGA	-0.112
AGACGCCA	-0.108
CTTGCGGC	-0.0317
AGTGGCGC	0.00481
CATCTAGA	0.019
AAAAGTGG	0.112
AGACGCAT	-0.0757
ACGGCGCC	0.364
AATGTAAA	0.258
CAACGTTC	-0.13

Sequence	PBM E-score
AAACGTCC	-0.0706
CTGCTTAC	0.00293
AATCATAC	0.239
GACGTCGC	0.236
GAGTATGA	0.169
ATAAATAA	0.335
AGCCACAG	-0.232
CTCATTTA	0.141
CATCACCC	0.308
CATGCAAA	0.142
CAAACCAG	-0.0964
TCTTCACA	0.113
GTAATGAA	0.268
CCATCATA	0.122
TTATATAA	0.24
ATAATCTA	0.0831
CGTCATTC	0.467
AATTCGCT	0.238
CGAATGAA	0.0688
ACATCACA	0.328
ACAAGCGT	0.0465
CCAGGCGA	-0.317
AGGTCACC	0.0958
TAAATAAA	0.289
CATCGTAG	0.00214

Sequence	PBM E-score
CGATTACG	0.349
AAACAGGC	-0.0905
CCGTATAC	-0.015
CATTTTAC	0.273
CTATGTCC	-0.152
ACGTAAGA	0.448
CGGGCCGA	-0.167
AGCAGTGG	-0.048
ACTATTGA	0.202
CTGTCATA	0.186
CTACATCA	0.302
CCTCGTCA	0.308
CATGACTC	0.0297
GACGCCGC	0.271
GACATGAC	0.275
GTCATTGA	0.391
CATCTAAA	0.194
CATCTGAA	0.037
GCGACTAA	0.0201
AGCTAAAG	-0.0194
TCGCGTCA	0.369
CCGTCATA	0.363
GTAGCCGA	-0.191
AGAATGAA	0.207
AGACGTTA	0.0355

Sequence	PBM E-score
ACGTGACT	0.00931
CACGTGCG	-0.038
CTGCGTCC	-0.11
CAAACTTC	0.177
GCATTCGA	-0.00988
AAATAATC	0.178
AGTCATGC	-0.0259
AAAACCGA	0.0246
CAATGAAG	0.0658
AGTCACGA	0.0257
CGGACGCA	-0.0966
CGACAGAG	-0.315
CTGATGTA	0.326
ACATGCAT	0.0333
AGGGGTTC	-0.327
AAGGCACT	-0.0255
ATCGTCAC	0.401
GCGTAACC	0.14
CTTACATC	0.365
CACGCCGC	0.0528
ACGGCTCC	0.256
AAGAACAA	0.327
CCACGTAA	0.275
AAGTCACT	0.141
GCGCCGCA	0.38

Sequence	PBM E-score
CGGTATGC	-0.111
CGTAAACA	0.262
CCAAACTC	-0.0716
CAAATTAA	0.224
AGCGTCAT	0.423
CAAGAGGC	0.0779
TACCTAAA	0.14
AATAATTG	0.121
ATCGGCTA	-0.138
ACAGGGCG	0.0932
AATAATAG	0.209
ATCATATA	0.299
GACGATGA	0.301
TGACAAAA	0.337
GGGGAAAA	-0.101
AGCCGCAT	0.338
GCTGATAC	-0.0819
GGCGTCTA	0.0648
CAATATAA	0.312
AGTGAACC	-0.0808
AAGGTTGG	0.0155
ATTCCGCG	0.129
GAACGGCA	0.352
GGGGCTTA	-0.346
CTATTAAA	0.192

Sequence	PBM E-score
GAGTTTTA	0.122
CCTCGTCC	-0.35
AGCTTCGC	-0.134
CCGTAATC	0.0889
AATTATCT	0.161
AAACCCGT	0.0445
CTACGCAA	0.119
TCTCGTAA	0.305
ATGACGCA	0.485
CAAAAAAG	0.254
TCATTACA	0.368
GGCCTGAA	-0.122
TGCATCAA	0.154
TATGACAA	0.25
ACGTCATG	0.495
AACATCAC	0.295
ATCATTAC	0.375
AAGTGACA	0.357
ACTCACGA	-0.053
AATAAGAT	0.232
ATTTTAAA	0.308
CATATCCC	0.0321
TAACCACA	0.0592
GTACGTAC	0.0996
ACTGATGA	0.173

Sequence	PBM E-score
CTGACACA	0.0411
AGTACGTA	0.267
CTACGTAC	0.00059
AAGGTGAC	0.243
TATTACGA	0.283
ATATAACG	0.267
ACTGGTGA	-0.0583
GTAGATGA	0.181
TATTTCAA	0.318
AACTAATA	0.336
AGACATGG	-0.0372
AGTACCTA	0.00893
ACGGCGCA	0.349
CAAGGCTC	-0.227
GCAGTTCA	0.0321
ATTATATA	0.239
GATCATCC	-0.0712
GAGGTGAC	0.407
AATGTCAG	-0.00168
AATCTGAG	-0.0919
ATAATGAG	0.0695
ATGCCGTG	0.283
ATAAGGGC	0.0296
CGGCGTCC	0.113
AATAAGAA	0.312

Sequence	PBM E-score
ATTTCATG	0.00873
ACGACACG	0.0167
GGGAGTCA	-0.153
GATACGCA	0.0359
GCTCCGCC	-0.185
GCACTGCC	0.0838
AATCGTCA	0.34
CATCGCAG	-0.135
AATCAGAA	0.00689
CTACCCCA	-0.16
CATACGCA	0.147
GCGATGCA	-0.255
ATGATGAG	0.232
ACGTCAGC	0.482
CAACGTCC	-0.263
AATGACAA	0.267
GTATAATA	0.288
GCAGCGCC	0.0306
AATTTATA	0.263
ATGATAAC	0.263
ACTGTGTA	-0.043
ACGGATAC	0.115
AAGGGACA	-0.141
ACGGCGGC	0.156
TCACAGAA	0.133

Sequence	PBM E-score
AGAGGATC	-0.18
AAAACATG	0.114
CAAGGCAG	-0.119
AACGGCAA	0.251
GCTGATGA	0.278
AATTTTTA	0.228
CTAGTGAC	0.234
CCGGCGCA	-0.107
TCGTAAGA	0.00239
AACTTCCA	-0.178
AGTGACTC	0.0809
CGTCGCCA	-0.0999
AGGATGAC	0.208
CAAAATTA	0.233
CTCATGCA	0.00428
TACGTATA	0.328
GAAAGCGC	-0.00012
AACTGCCG	0.114
ATAGCTGA	-0.204
ATAACGTG	0.213
AATGACGT	0.495
AGCGCCGA	0.00204
CCTTGCAA	-0.186
GACGGGTA	-0.0938
AAGACGAG	-0.203

Sequence	PBM E-score
CTGCGGCA	0.182
ACGACGTG	0.061
AATGACGC	0.453
CGTCATAC	0.481
CGCCTCAC	0.135
ACGTCAAT	0.455
ATACAGCC	-0.059
TGCGCCAA	-0.0304
CAATATAC	-0.0952
ATTAAAAG	0.173
CCGTGACC	-0.145
AGTAATGC	0.0951
ATGAACTG	0.12
AGATTACT	0.144
CACGCATA	-0.215
TAGTGATA	0.088
AGGACGCA	-0.209
GGTACGTA	0.136
ATGTCAAT	0.26
CACGTCTA	-0.0114
TGACGAAA	0.477
CGTGACGC	0.436
AATCACTA	0.159
CACAGATG	0.0492
ATACGTTC	0.0426

Sequence	PBM E-score
ATCATCAC	0.341
ATTGCCTA	-0.141
ACTCCTTC	-0.234
AGATATCA	0.198
CCGGCACA	-0.136
AATTGCGT	0.315
GTCGTCAC	0.425
CTCATTAA	0.0741
GATCGGAC	-0.0973
CGTAATGA	0.402
AAATTAGT	0.29
AAATAATG	0.312
AATAAATG	0.302
ATCATTTC	0.246
CAATGATA	0.268
ATTAACGC	0.0112
AAGTAAGC	0.0657
ACCGGATA	-0.0988
AGGGAAGG	-0.28
CAGCCCAG	-0.383
CTTTGGGC	-0.163
GCGGTGCC	-0.0111
GGTAATAC	0.111
CACTGACA	0.08
AGTTGACA	0.191

Sequence	PBM E-score
AAGCGTCC	-0.0893
CTTTCTGC	0.0175
GAGTCACC	0.0602
GTAATAAA	0.352
ACCGTCAG	-0.0719
ACGTGACG	0.451
AGCTGCTG	-0.0369
AACATCAG	0.183
CATATATG	0.341
CGTCACGA	0.449
AGAGTACC	-0.135
CGACCTAA	0.11
CATTTGTC	0.0906
ATAATTAT	0.342
CGATGTCA	0.319
AATACGAC	0.0982
GGTGCGTA	-0.062
CGGTCACC	0.0497
CTTACTGA	-0.0696
ACGGCGCG	0.381
GATGAGAC	0.0611
CAATATTC	-0.0581
CTCATCAA	0.134
ATGTGTCA	0.286
ATCGATAC	0.171

Sequence	PBM E-score
CACAATCA	0.17
AGGATGCC	0.0165
ACATAACA	0.227
ATAAATTG	0.258
TACGTTAA	0.189
ATGTAATA	0.415
TATGATCA	0.207
CTTATGAA	0.052
ACGTAAAG	0.306
TCAGGAAA	0.053
GCGCAGCC	-0.38
CCTCATTC	-0.0459
ATCCGTGA	-0.0022
CCGTATGA	0.226
GGCGTCAA	0.263
ATGCCGTA	0.372
CCATGACC	0.0749
GATAATAA	0.098
AGTATATA	0.348
GATGGCCC	-0.106
ACTATGAC	0.264
CTTACGCA	0.249
